Consider 18 compounds from PubChem BioAssay.

Assay [1] can be described thus: antimalarial activity against Dd2 strain (AID 2302;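 active = growth inhibition above 50% at the single 2 µM test dose, taken to imply half-maximal potency below 2 µM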;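 note: 0% = DMSO untreated growth and 100% = chloroquine plus artemisinin killed control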). As to conditions: P. falciparum Dd2 in RBCs, LDH growth readout, 72 h; at 2 µM; stronger effect = higher value.
Assay [2] in a line: human hepatoma cell viability loss – ATP luminescence, cytotoxicity control for P. falciparum antimalarial project, primary screen (AID 2303;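 active = inhibition above 50%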;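 note: 0% = DMSO wells and 100% = digitonin-killed cells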). The note with it: HepG2 viability, 24-48 h, at 10 µM, stronger effect = higher value.
The target in assay [3] is L-lactate dehydrogenase (Plasmodium falciparum (isolate CDC / Honduras)) (UniProt Q27743). Nature of the assay: PfLDH activity inhibition – cell lysate, 3D7 strain, counter-screen for P. falciparum growth inhibition project (AID 2304).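 Note: 0% = vehicle and 100% = reference inhibitor.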 The note with it: P. falciparum 3D7 crude extract, LDH APAD/NBT absorbance; at 2 µM; stronger effect = higher value. Background: A counterscreen serves to expose hits that act by an unwanted route or on another target.
Sequence of L-lactate dehydrogenase (Plasmodium falciparum (isolate CDC / Honduras)) (Q27743 whole entry, looked up): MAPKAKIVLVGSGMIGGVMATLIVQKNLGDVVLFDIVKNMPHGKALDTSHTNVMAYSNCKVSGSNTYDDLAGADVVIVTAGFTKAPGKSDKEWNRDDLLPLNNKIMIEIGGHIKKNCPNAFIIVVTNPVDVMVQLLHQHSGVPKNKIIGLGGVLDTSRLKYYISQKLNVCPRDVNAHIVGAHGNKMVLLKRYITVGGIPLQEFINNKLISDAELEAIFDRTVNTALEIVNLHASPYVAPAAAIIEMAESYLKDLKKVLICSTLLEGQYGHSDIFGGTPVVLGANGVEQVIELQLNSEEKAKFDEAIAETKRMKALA

Assay [4] can be described thus: inhibition of 3D7 malaria parasite growth – strain 3D7 (AID 2306).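 Note: 0% = DMSO wells and 100% = chloroquine plus artemisinin control wells.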 As to conditions: P. falciparum 3D7 erythrocytic growth, LDH absorbance, 72 h; at 2 µM; stronger effect = higher value.
The target of assay [5] is Calcium-dependent protein kinase 1 (Plasmodium falciparum (isolate 3D7)) (UniProt P62344). Description: PfCDPK1 kinase inhibitors, biochemical, TCAMS library (AID 1159585; cut-off not given, nearly all actives have IC50 up to about 0.98 µM;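 note: inhibitors leave more ATP so luminescence rises with inhibition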). The note with it: recombinant PfCDPK1, Kinase-Glo ATP depletion luminescence. Background: Kinase-Glo measures the ATP left after a reaction by luminescence.
Sequence of Calcium-dependent protein kinase 1 (Plasmodium falciparum (isolate 3D7)) (P62344 whole entry, looked up): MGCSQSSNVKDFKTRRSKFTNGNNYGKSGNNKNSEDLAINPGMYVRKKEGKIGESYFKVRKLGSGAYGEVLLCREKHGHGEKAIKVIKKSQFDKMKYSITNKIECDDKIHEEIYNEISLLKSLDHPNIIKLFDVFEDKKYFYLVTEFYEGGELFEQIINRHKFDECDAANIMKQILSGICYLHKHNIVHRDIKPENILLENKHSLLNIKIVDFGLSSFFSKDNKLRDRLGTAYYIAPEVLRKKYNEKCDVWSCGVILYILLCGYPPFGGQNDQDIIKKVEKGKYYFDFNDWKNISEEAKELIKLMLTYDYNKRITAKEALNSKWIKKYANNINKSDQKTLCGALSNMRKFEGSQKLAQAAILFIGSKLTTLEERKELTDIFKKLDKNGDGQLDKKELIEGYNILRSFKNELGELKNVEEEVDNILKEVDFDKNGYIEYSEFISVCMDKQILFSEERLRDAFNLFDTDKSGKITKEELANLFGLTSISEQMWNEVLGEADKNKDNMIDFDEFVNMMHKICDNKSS
The target of assay [6] is Plasmodium falciparum protein kinase 6 (PK6, PF3D7_1337100) (UniProt Q8IDW1). Nature of the assay: PfPK6 kinase inhibitors, biochemical, TCAMS library (AID 1159586). The note with it: recombinant PfPK6, Kinase-Glo ATP depletion luminescence.
Sequence of Plasmodium falciparum protein kinase 6 (PK6, PF3D7_1337100) (Q8IDW1 1-305): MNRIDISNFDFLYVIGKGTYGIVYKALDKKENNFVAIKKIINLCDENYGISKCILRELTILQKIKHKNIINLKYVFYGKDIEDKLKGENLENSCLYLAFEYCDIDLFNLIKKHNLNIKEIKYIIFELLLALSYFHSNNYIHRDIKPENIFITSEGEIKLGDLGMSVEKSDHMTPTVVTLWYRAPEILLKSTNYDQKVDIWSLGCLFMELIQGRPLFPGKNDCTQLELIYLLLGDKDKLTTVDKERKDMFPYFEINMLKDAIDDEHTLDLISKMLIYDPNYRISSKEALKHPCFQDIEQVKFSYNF
For assay [7], the target named is Protein kinase 7 (PK7), Plasmodium falciparum 3D7 (PF3D7_0213400) (UniProt Q7YTF7). Description: inhibition of Plasmodium PK7 catalytic activity – biochemical, TCAMS antimalarial set, Kinase-Glo luminescence (AID 1159587). The note with it: recombinant PfPK7, Kinase-Glo ATP depletion luminescence.
Sequence of Protein kinase 7 (PK7), Plasmodium falciparum 3D7 (PF3D7_0213400) (Q7YTF7 1-343): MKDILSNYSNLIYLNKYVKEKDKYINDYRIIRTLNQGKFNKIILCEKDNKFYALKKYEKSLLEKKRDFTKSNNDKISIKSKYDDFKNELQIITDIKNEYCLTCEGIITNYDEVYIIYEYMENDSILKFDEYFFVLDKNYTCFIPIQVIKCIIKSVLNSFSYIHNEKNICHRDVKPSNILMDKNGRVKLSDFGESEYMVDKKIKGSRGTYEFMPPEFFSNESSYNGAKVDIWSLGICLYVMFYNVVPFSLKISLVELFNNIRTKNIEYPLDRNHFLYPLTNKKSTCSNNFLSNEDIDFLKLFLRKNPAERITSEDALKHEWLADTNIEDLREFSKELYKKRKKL
Assay [8] addresses Calcium-dependent protein kinase 4 (Plasmodium falciparum (isolate 3D7)) (UniProt Q8IBS5). Description: PfCDPK4 kinase inhibitors, biochemical, TCAMS library (AID 1159588; cut-off not given, nearly all actives have IC50 up to about 0.91 µM). The note with it: recombinant PfCDPK4, Kinase-Glo ATP depletion luminescence.

Each structure is given as a SMILES string. Several values for one entry are separate records, joined by “and”; a condition that tells them apart may be missing. Equal values may be shown once. For part of these data: Entries with a potency or affinity are not part of this list. Activity calls are given as the source filed them. Unless noted, the rule behind the calls is not given here.

Sequence of Calcium-dependent protein kinase 4 (Plasmodium falciparum (isolate 3D7)) (Q8IBS5 whole entry, looked up): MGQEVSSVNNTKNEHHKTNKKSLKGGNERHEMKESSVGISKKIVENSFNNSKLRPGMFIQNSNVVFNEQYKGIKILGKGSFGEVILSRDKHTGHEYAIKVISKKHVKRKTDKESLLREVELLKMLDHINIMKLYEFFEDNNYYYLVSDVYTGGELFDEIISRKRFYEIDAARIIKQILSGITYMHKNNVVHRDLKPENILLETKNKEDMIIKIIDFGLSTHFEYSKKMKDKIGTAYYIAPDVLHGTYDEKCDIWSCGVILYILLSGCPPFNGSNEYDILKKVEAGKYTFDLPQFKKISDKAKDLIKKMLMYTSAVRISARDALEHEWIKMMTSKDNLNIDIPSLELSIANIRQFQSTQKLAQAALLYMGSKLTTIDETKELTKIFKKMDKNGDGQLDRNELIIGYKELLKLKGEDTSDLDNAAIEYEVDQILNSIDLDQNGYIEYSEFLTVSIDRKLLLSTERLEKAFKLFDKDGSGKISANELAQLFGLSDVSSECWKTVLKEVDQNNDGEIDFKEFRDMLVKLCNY

The inhibition is the change of the read-out against control, counted positive when it falls. On to `Cc1ccc(/C=C/C(=O)NC2CCC(CN3CCC(c4c[nH]c5ccccc45)CC3)CC2)cc1C` (centres undefined), for which the growth inhibition was 71% (active) and 91% (active) in assay [1]; 100% (active) and 101% (active) in assay [4]. Further, the inhibition in assay [2] is 23% (inactive) and 38% (inactive); in assay [3], 8% (inactive) and 4% (inactive). The outcome in assay [5], in assay [6], in assay [7] and in assay [8] was inactive.

In the case of `CN1C(=O)[C@H](NC(=O)[C@@H](Cc2ccccc2)NC(=S)Nc2ccccc2)N=C(c2ccccc2)c2ccccc21`, the growth inhibition was 23% (inactive) in assay [1] and 86% (active) in assay [4]. Further, the results for the inhibition in assay [2] and in assay [3] were -8% (inactive) and -1% (inactive), respectively. The outcome in assay [5], in assay [6], in assay [7] and in assay [8] was inactive.

Take `CC(Cc1ccc(Oc2ccc(Cl)cc2)cc1)NCC(O)c1cccc(Cl)c1` (centres undefined): the growth inhibition in assay [1] is 98% (active); in assay [4], 99% (active). Further, the inhibition in assay [2] is 3% (inactive); in assay [3], -2% (inactive). Also, the outcome in assay [5], in assay [6], in assay [7] and in assay [8] was inactive.

For `CCN1CC[C@]2(c3cccc(OC)c3)Cc3nc4ccccc4c(-c4ccccc4)c3C[C@H]2C1`, the growth inhibition was 98% (active) in assay [1] and 99% (active) in assay [4]. Moreover, the inhibition was 0% (inactive) in assay [2] and -4% (inactive) in assay [3]. The result in assay [5], in assay [6], in assay [7] and in assay [8] was inactive.

For the compound `CC[C@H]1CN2CC[C@@H]1C[C@H]2[C@H](O)c1cc(N2CCSCC2)nc2ccc(OC)cc12`, the growth inhibition in assay [1] is 98% (active); in assay [4], 99% (active). Besides, the inhibition was 2% (inactive) in assay [2] and 1% (inactive) in assay [3]. Further, the outcome in assay [5], in assay [6], in assay [7] and in assay [8] was inactive.

For the compound `O=C(/C=C/c1ccc(Cl)c(Cl)c1)NCC1CCC(N2CCC(c3c[nH]c4ccccc34)CC2)CC1` (centres undefined), the growth inhibition in assay [1] was 95% (active); in assay [4], 101% (active). The inhibition in assay [2] is 48% (inactive); in assay [3], -1% (inactive). Also, the outcome in assay [5], in assay [6], in assay [7] and in assay [8] was inactive.

For the compound `CCOC(=O)c1ccc(CC(C)NCC(O)c2cccc(C(F)(F)F)c2)cc1` (centres undefined), the growth inhibition was 98% (active) in assay [1] and 100% (active) in assay [4]. Moreover, the inhibition in assay [2] is 5% (inactive); in assay [3], -9% (inactive). Also, the result in assay [5], in assay [6], in assay [7] and in assay [8] was inactive.

In the case of `OC(CNC12CC3CC(CC(C3)C1)C2)c1cccc(C(F)(F)F)c1` (centres undefined), the growth inhibition in assay [1] was 98% (active); in assay [4] it was 97% (active). Also, the inhibition in assay [2] is 16% (inactive); in assay [3], -3% (inactive). The result in assay [5], in assay [6], in assay [7] and in assay [8] was inactive.

As to `Cc1[nH]c2cc(F)ccc2c1C1=CCN(CCCCC2(C)C(=O)Nc3ccccc32)CC1` (centres undefined), the results for the growth inhibition in assay [1] and in assay [4] were 90% (active) and 93% (active), respectively. Further, the inhibition in assay [2] is 13% (inactive); in assay [3], -8% (inactive). For the same compound, the outcome in assay [5], in assay [6], in assay [7] and in assay [8] was inactive.

As for `Clc1ccc2nccc(N3CCC(CN4CCC(c5c[nH]c6ccccc56)CC4)CC3)c2c1`, the growth inhibition in assay [1] was 81% (active); in assay [4] it was 101% (active). Besides, the inhibition in assay [2] is 46% (inactive); in assay [3], 4% (inactive). Besides, the outcome in assay [5], in assay [6], in assay [7] and in assay [8] was inactive.

For `O=C(NC1CCC(CN2CCC(c3c[nH]c4ccccc34)CC2)CC1)c1ccc(-c2ccccc2[N+](=O)[O-])o1` (centres undefined), the values for the growth inhibition in assay [1] and in assay [4] were 34% (inactive) and 100% (active), respectively. The inhibition was 24% (inactive) in assay [2] and -2% (inactive) in assay [3]. Besides, the outcome in assay [5], in assay [6], in assay [7] and in assay [8] was inactive.

Take `O=C(/C=C/c1ccc(Cl)c(Cl)c1)NC1CCC(CN2CCC(c3c[nH]c4ccccc34)CC2)CC1` (centres undefined): the figures for the growth inhibition in assay [1] and in assay [4] were 85% (active) and 101% (active), respectively. Moreover, the figures for the inhibition in assay [2] and in assay [3] were 27% (inactive) and 5% (inactive), respectively. In addition, the outcome in assay [5], in assay [6], in assay [7] and in assay [8] was inactive.

`CCOc1ccc(Br)cc1/C=C/C(=O)Nc1ccc2c(c1)[C@@H]1CC[C@H]2N1C`: the growth inhibition is 26% (inactive) in assay [1] and 89% (active) in assay [4]. Also, the inhibition in assay [2] was 60% (active); in assay [3], -2% (inactive). For the same compound, the outcome in assay [5], in assay [6], in assay [7] and in assay [8] was inactive.

As for `CC(=O)N(Cc1cccc(-c2ccc(CNCCc3ccccc3)cc2)c1)C1CCN(Cc2ccccc2)CC1`, the growth inhibition in assay [1] is 50% (active); in assay [4], 99% (active). For the same compound, the inhibition in assay [2] is 32% (inactive); in assay [3], -5% (inactive). The result in assay [5], in assay [6], in assay [7] and in assay [8] was inactive.

As for `Cc1cc(N)nc2cc(CNCCc3ccccc3Br)ccc12`, the growth inhibition in assay [1] is 93% (active); in assay [4] it was 101% (active). Moreover, the inhibition in assay [2] is 47% (inactive); in assay [3], 0% (inactive). Besides, the result in assay [5], in assay [6], in assay [7] and in assay [8] was inactive.

For the compound `COC(=O)c1ccc(CC(C)NCC(O)c2ccc(Cl)c(Cl)c2)cc1` (centres undefined), the growth inhibition was 33% (inactive) in assay [1] and 87% (active) in assay [4]. The inhibition was -1% (inactive) in assay [2] and 0% (inactive) in assay [3]. The result in assay [5], in assay [6], in assay [7] and in assay [8] was inactive.

Turning to `Cc1ccc(CC(C)NCC(O)c2cccc(Cl)c2)cc1F` (centres undefined), the growth inhibition in assay [1] is 88% (active); in assay [4], 95% (active). Besides, the inhibition in assay [2] is 1% (inactive); in assay [3], -2% (inactive). Also, the outcome in assay [5], in assay [6], in assay [7] and in assay [8] was inactive.

`CC[C@H]1CN2CC[C@H]1C[C@H]2[C@H](O)c1cc(-c2cccc(C)c2)nc2ccc(OC)cc12`: the growth inhibition in assay [1] and in assay [4] was 100% (active) throughout. In addition, the inhibition was 15% (inactive) in assay [2] and 3% (inactive) in assay [3]. For the same compound, the result in assay [5], in assay [6], in assay [7] and in assay [8] was inactive.
